Common to all, as to test: NCI-60 one-dose screen, 48 h (100 = growth as untreated, 0 = no growth, -100 = all killed)
In assay [1] the test system is DU-145 prostate. The following applies: 10 µM.
Assay [2] relates to K-562 leukemia. The following applies: 10 µM.
For assay [3], the system named is MALME-3M melanoma. The following applies: 10 µM.
The subject of assay [4] is MDA-MB-231 breast. The following applies: 10 µM.
In assay [5] the test system is RXF 393 renal. The following applies: 10 µM.
Assay [6] relates to SF-268 CNS. The following applies: 10 µM.
Assay [7] has as its system SF-295 CNS. The following applies: 10 µM.
Assay [8] concerns SF-539 CNS. The following applies: 10 µM.
Assay [9] relates to UACC-257 melanoma. The following applies: 10 µM.
For assay [10], the system named is M14 melanoma. The following applies: 10 µM unless noted.
In assay [11] the test system is HCT-15 colon. The following applies: 10 µM.
Assay [12] relates to HT29 colon. The following applies: 10 µM.
In assay [13] the test system is SNB-75 CNS. The following applies: 10 µM.
Assay [14] has as its system SNB-19 CNS. The following applies: 10 µM.
Assay [15] relates to U251 CNS. The following applies: 10 µM.
Assay [16] has as its system PC-3 prostate. The following applies: 10 µM.
Assay [17] deals with SK-MEL-5 melanoma. The following applies: 10 µM.
Assay [18] relates to UACC-62 melanoma. The following applies: 10 µM.
Assay [19] has as its system LOX IMVI melanoma. The following applies: 10 µM.
The test system of assay [20] is SK-MEL-28 melanoma. The following applies: 10 µM.

Where “and” joins values, the source holds several entries; their conditions need not be identical. Identical values can stand only once. About 83,000 compounds went through this panel and 20% of them were active in at least one assay; those are over-represented in the sample as a whole.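 For each line, cells grew in 96-well plates with the test compound present at a single concentration for 48 hours.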 Values without a mark were called inactive. Calls of active or inactive are those of the source. How the source made its calls: active means growth percent below 10; inactive means the rest.

Regarding `Cn1c2nc3ccccc3c-2nc2ccccc21`, the growth was 94.4% and 95.7% in assay [1]; 121% and 94.7% in [2]; 116% and 115% in [3]; 79.9% and 83.8% in [4]; 91% and 90.7% in assay [5]; 97% and 97.7% in assay [6]. For the same compound, the growth in [7] was 96.8% and 107%; in [8], 92.2% and 77.2%; in assay [9] it was 108% and 94.5%; in assay [10] it was 108% and 100%; in assay [11] it was 94.9% and 85.2%; in assay [12], 99.7% and 103%. For the same compound, the growth was 101% and 81.1% in assay [13]; 88.8% and 82.8% in assay [14]; 91.4% and 90.2% in assay [15]; 95.4% and 99.7% in assay [16]; 82.5% and 65.6% in assay [17]; 87.4% and 91.2% in [18]. In addition, the growth is 99.5% and 86.1% in [19]; 113% and 106% in assay [20].

As for `COc1ccc2oc(-c3ccc(Cl)cc3)c(N3CCN(C)CC3)c2c1`, the growth in assay [1] is 24.3%; in assay [2], -24.7% (active); in assay [3], 121%; in [4], 0.119% (active); in [5] it was 28%; in [6], 37.2%. Also, the growth in assay [7] is -54.5% (active); in assay [8], -6.28% (active); in [9], 22%; in assay [10], -66% (active); in assay [11], 28.9%; in assay [12], -1.44% (active). The growth was 18.3% in assay [13]; 48.6% in assay [14]; 20.1% in [15]; 4.07% (active) in [16]; -14.8% (active) in [17]; -52.6% (active) in assay [18]. Also, the growth in assay [19] is -87.5% (active); in assay [20] it was -12.3% (active).

The values are drawn from PubChem BioAssay (NCI).
